The record followed here is PubChem BioAssay (EPA / NIEHS).

Molecules are shown by their SMILES. Activity calls are given as the source filed them. The calls were made as follows: active = hit-call score of the fitted dose curve at least 0.9, where 1 is the maximum; inactive = score below 0.9.

For orientation: AC50 means the concentration giving half of the maximal activity seen.

Read-out in this assay: Monocyte Chemoattractant Protein-1 (MCP1), CCL2 (gene 6347)
The assay is described as follows: BSK_3C_MCP1: BioMAP Diversity Plus: 3C Assay for Monocyte Chemoattractant Protein-1 (MCP1) Biomarker Activity (AID 2283017). As to conditions: primary human endothelial cells (HUVEC); actives raise or lower the signal. Here is the method:
BSK_3C is a cell-based, multiplexed-readout assay that uses umbilical vein endothelium, a human vascular primary cell, with measurements taken at 24 hours after chemical dosing in a 96-well plate.BSK_3C_MCP1 is an assay component measured in the BSK_3C assay. It measures MCP-1 antibody related to regulation of gene expression using ELISA technology.Data from the assay component BSK_3C_MCP1 was analyzed into 1 assay endpoint. This assay endpoint, BSK_3C_MCP1, was analyzed with bidirectional fitting relative to DMSO as the negative control and baseline of activity. Using a type of binding reporter, gain or loss-of-signal activity can be used to understand changes in the signaling as they relate to the gene CCL2. Furthermore, this assay endpoint can be referred to as a primary readout, because this assay has produced multiple assay endpoints where this one serves a signaling function. To generalize the intended target to other relatable targets, this assay endpoint is annotated to the cytokine intended target family, where the subfamily is chemotactic factor.
The levels of cell surface (or secreted, indicated by the prefix "s") biomarker endpoints were measured by ELISA. Overt cytotoxicity to cells in confluent adherent cultures (all systems other than the BT system) was assessed by measuring total protein levels using sulforhodamine B (SRB) staining in parallel cultures at the time of biomarker measurements, indicated as SRB endpoints. For proliferation assays for adherent cell types, individual cell types are cultured at sub-confluence and relative cell numbers quantified by SRB staining at time points optimized for each system (48 h: 3C and CASM3C systems; 72 h: BT and HDF3CGF systems; 96 h: SAg system). SRB was performed by staining cells with 0.1% SRB after fixation with 10% TCA and reading wells at 560 nm.Viability and proliferation of PBMC (T cells) was quantified by Alamar Blue reduction for the SAg and BT systems. For PBMC viability (referred to as PBMC Cytotoxicity within the assay endpoint names), cells were plated (75,000/well in a 96-well plate) and then chemical samples added for 1 h before addition of activators, SEB and TSST-1 (20 ng/mL final concentration each). Cells were incubated for 90 h. Then, Alamar Blue (20 uL/well) (Invitrogen, Cat DAL1100) was added for 6 h, and the plates were read with a fluorescence microplate reader at 546/580 nm (excitation/emission). For PBMC proliferation, cells were plated and activated as above but incubated for only 16 h prior to addition of Alamar Blue. Plates were read after 6 h.
As to `CCCc1ccccc1`, the result was inactive. The same measure, in the same setting: then `OC[C@H]1O[C@@](CO)(O[C@H]2O[C@H](CO)[C@@H](O)[C@H](O)[C@H]2O)[C@@H](O)[C@@H]1O`, with “inactive”. Turning to `CCCCN1C(=O)[C@@H]([C@H](O)C2CCCCC2)NC(=O)C12CCN(Cc1ccc(Oc3ccc(C(=O)O)cc3)cc1)CC2`, the concentration at half-maximal activity (AC50) is 14.9 µM (active).

In the case of `CCOC(N)=O`, the outcome was inactive. The same measure, in the same setting: then `O=C(Cl)C(F)(F)C(F)(F)C(F)(F)C(=O)Cl`, with “inactive”. Same read-out and setting: then `Cc1nc(-c2ccccn2)ncc1C(=O)Nn1cc(C)c2cc(F)ccc21`, with “inactive”. With `O=C(O)c1cccc(C(=O)O)c1`, the result was inactive. For the compound `CCCCCCCCN(C)C`, the outcome was inactive. On the same count and under the same terms, then `NCC(F)(F)C(F)(F)C(F)(F)C(F)(F)F`, with “inactive”. Turning to `CCCCCCCCCCCCCCO`, the concentration at half-maximal activity (AC50) was 30.5 µM (active).

In the case of `CCCCC(CC)C(=O)OCCOCCOCCOC(=O)C(CC)CCCC` (stereo not given), the result was inactive.

Consider `CC(=O)c1ccccc1`, for which the result was inactive. The same measure, in the same setting: then `OC[C@H]1O[C@@H]2O[C@H]3[C@H](O)[C@@H](O)[C@@H](O[C@H]4[C@H](O)[C@@H](O)[C@@H](O[C@H]5[C@H](O)[C@@H](O)[C@@H](O[C@H]6[C@H](O)[C@@H](O)[C@@H](O[C@H]7[C@H](O)[C@@H](O)[C@@H](O[C@H]1[C@H](O)[C@H]2O)O[C@@H]7CO)O[C@@H]6CO)O[C@@H]5CO)O[C@@H]4CO)O[C@@H]3CO`, with “inactive”; and `FC(F)(F)COC(OCC(F)(F)F)OCC(F)(F)F`, with “inactive”; and `O=S(=O)(O)CCC(F)(F)C(F)(F)C(F)(F)C(F)(F)C(F)(F)C(F)(F)F`, with “inactive”. On the same count and under the same terms, the value for `FC(F)C(F)(F)COCC1CO1` (stereo not given) was “inactive”; that for `O=C(O)[C@H](O)[C@@H](O)C(=O)O` was “inactive”.

Regarding `O=C(O)c1ccc2c(c1)nc(C(=O)NC1CCN(C3CC3)CC1)n2Cc1cc(-c2ccc(Cl)s2)on1`, the outcome was inactive. Still for that read-out and setting: then `CC(C)C(=O)Nc1ccc([N+](=O)[O-])c(C(F)(F)F)c1`, with “inactive”; and `c1ccc2ncccc2c1`, with “inactive”; and `CCCCCCOC(=O)CC(CC(=O)OCCCCCC)(OC(=O)CCC)C(=O)OCCCCCC`, with “inactive”. On the same count and under the same terms, then `C[C@@H](Oc1ccc(CNC(=O)c2cccnc2Oc2ccc3c(c2)OCO3)c(F)c1)C(=O)O`, with “inactive”. On the same count and under the same terms, then `NC(N)=O`, with “inactive”. For `COCc1nnc(-c2ccc[n+]([O-])c2)n1-c1c(Cl)c(Cl)cc2[nH]c(=O)c(=O)[nH]c12`, the outcome was inactive. Still for that read-out and setting: the value for `CC1(C)C(=O)N(Cl)C(=O)N1Cl` was “inactive”; that for `OCC(CO)(CO)CO` was “inactive”; that for `Nc1ccn([C@@H]2O[C@H](CO)[C@@H](O)[C@@H]2O)c(=O)n1` was “inactive”. Same read-out and setting: the value for `CNC(C)=O` was “inactive”; that for `C[C@]12C=CC(=O)C=C1CC[C@H]1[C@@H]3C[C@@H](O)[C@](O)(C(=O)CO)[C@@]3(C)C[C@H](O)[C@@]12F` was “inactive”; that for `OC(O)(C(F)C(O)(O)C(F)(F)F)C(F)(F)F` was “inactive”. The same measure, in the same setting: then `c1ccc2c(c1)-c1cccc3c1c-2cc1ccccc13`, with “inactive”. `CCCCCCCC1CCC(=O)O1` (stereo not given): the result was inactive.

Consider `CCc1cccc(CC)c1N`, for which the outcome was inactive. In the case of `C=CCc1cc(S(=O)(=O)c2ccc(O)c(CC=C)c2)ccc1O`, the AC50 was 14.4 µM (active).

Turning to `CCc1ccc(O)c(C(C)(C)C)c1`, the AC50 was 30.9 µM (active). Regarding `Cn1c(=O)c2[nH]cnc2n(C)c1=O`, the outcome was inactive. The same measure, in the same setting: the value for `CCCCCOC(C)=O` was “inactive”.

Consider `Cc1ccc(S(=O)(=O)NC(=O)NN2CCCCCC2)cc1`, for which the outcome was inactive. Still for that read-out and setting: then `CCCCCCCCCC`, with “inactive”; and `NC(=O)N1c2ccccc2C=Cc2ccccc21`, with “inactive”.
